Test results: publication PMC11006913
Positions count from the first letter of the chain named.

What was measured:
Test in all cases: PBM; 200 nM protein, PBS
Details in all cases: dsDNA, one strand shown
[1] = molecular target: ALX4 (Homo sapiens, UniProt Q9H161 200-286)
[2] = molecular target: ALX4 (Homo sapiens, UniProt Q9H161 200-286, Q225E)
[3] = molecular target: MSX2 (Homo sapiens, UniProt P35548 130-214, R199I)
[4] = molecular target: MSX2 (Homo sapiens, UniProt P35548 130-214)
[5] = molecular target: MSX2 (Homo sapiens, UniProt P35548 130-214, F161Y)
Sequence of MSX2 (Homo sapiens, UniProt P35548 130-214, F161Y) (P35548 130-214 F161Y): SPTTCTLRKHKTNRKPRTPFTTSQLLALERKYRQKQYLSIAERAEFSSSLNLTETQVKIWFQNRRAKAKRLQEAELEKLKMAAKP

[6] = molecular target: T1, PAX4 (Homo sapiens, UniProt O43316 9-242, R200K)
T1 sequence: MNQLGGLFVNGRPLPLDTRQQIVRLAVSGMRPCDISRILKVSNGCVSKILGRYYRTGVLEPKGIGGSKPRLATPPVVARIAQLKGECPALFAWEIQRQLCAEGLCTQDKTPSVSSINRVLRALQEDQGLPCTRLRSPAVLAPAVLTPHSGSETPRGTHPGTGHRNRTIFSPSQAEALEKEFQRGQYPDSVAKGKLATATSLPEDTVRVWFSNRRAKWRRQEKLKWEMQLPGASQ

[7] = molecular target: PRRX1 (Homo sapiens, UniProt P54821 80-166, F113S)
Sequence of PRRX1 (Homo sapiens, UniProt P54821 80-166, F113S) (P54821 80-166 F113S): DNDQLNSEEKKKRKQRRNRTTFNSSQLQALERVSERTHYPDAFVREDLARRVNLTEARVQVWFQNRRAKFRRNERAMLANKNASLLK

[8] = molecular target: T2, PAX4 (Homo sapiens, UniProt O43316 9-242)
T2 sequence: T1 sequence with K192R

[9] = molecular target: HOXA2 (Homo sapiens, UniProt O43364 129-215, R185T)
Sequence of HOXA2 (Homo sapiens, UniProt O43364 129-215, R185T) (O43364 129-215 R185T): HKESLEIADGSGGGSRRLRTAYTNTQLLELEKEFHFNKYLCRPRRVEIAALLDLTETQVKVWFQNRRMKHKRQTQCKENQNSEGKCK

[10] = molecular target: T3, PAX4 (Homo sapiens, UniProt O43316 9-242, R200Q)
T3 sequence: T1 sequence with K192Q

[11] = molecular target: HOXA2 (Homo sapiens, UniProt O43364 129-215, R185K)
Sequence of HOXA2 (Homo sapiens, UniProt O43364 129-215, R185K) (O43364 129-215 R185K): as the sequence (O43364 129-215 R185T) above, with T57K counted along it

[12] = molecular target: T4, PAX4 (Homo sapiens, UniProt O43316 9-242, F177V)
T4 sequence: T1 sequence with F169V, K192R

[13] = molecular target: T5, PAX4 (Homo sapiens, UniProt O43316 9-242, F177Y)
T5 sequence: T1 sequence with F169Y, K192R

[14] = molecular target: T6, PAX4 (Homo sapiens, UniProt O43316 9-242, R227W)
T6 sequence: T1 sequence with K192R, R219W

[15] = molecular target: HOXA2 (Homo sapiens, UniProt O43364 129-215, Y150S)
Sequence of HOXA2 (Homo sapiens, UniProt O43364 129-215, Y150S) (O43364 129-215 Y150S): as the sequence (O43364 129-215 R185T) above, with Y22S, T57R counted along it

[16] = molecular target: PRRX1 (Homo sapiens, UniProt P54821 80-166)
Sequence of PRRX1 (Homo sapiens, UniProt P54821 80-166) (P54821 80-166): as the sequence (P54821 80-166 F113S) above, with S34F counted along it

[17] = molecular target: HOXA2 (Homo sapiens, UniProt O43364 129-215)
Sequence of HOXA2 (Homo sapiens, UniProt O43364 129-215) (O43364 129-215): as the sequence (O43364 129-215 R185T) above, with T57R counted along it

[18] = molecular target: ALX3 (Homo sapiens, UniProt O95076 139-225, N203Q)
Sequence of ALX3 (Homo sapiens, UniProt O95076 139-225, N203Q) (O95076 139-225 N203Q): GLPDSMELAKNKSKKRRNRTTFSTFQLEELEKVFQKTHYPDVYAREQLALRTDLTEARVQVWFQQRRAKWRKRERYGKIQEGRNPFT

[19] = molecular target: ALX3 (Homo sapiens, UniProt O95076 139-225)
Sequence of ALX3 (Homo sapiens, UniProt O95076 139-225) (O95076 139-225): as the sequence (O95076 139-225 N203Q) above, with Q65N counted along it

[20] = molecular target: PROP1 (Homo sapiens, UniProt O75360 56-141)
Sequence of PROP1 (Homo sapiens, UniProt O75360 56-141) (O75360 56-141): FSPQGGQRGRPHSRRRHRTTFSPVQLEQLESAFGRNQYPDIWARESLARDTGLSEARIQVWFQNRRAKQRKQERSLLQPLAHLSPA

[21] = molecular target: PROP1 (Homo sapiens, UniProt O75360 56-141, R99H)
Sequence of PROP1 (Homo sapiens, UniProt O75360 56-141, R99H) (O75360 56-141 R99H): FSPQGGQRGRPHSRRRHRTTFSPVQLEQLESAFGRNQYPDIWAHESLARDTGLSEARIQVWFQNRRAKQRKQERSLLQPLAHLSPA

[22] = molecular target: ALX3 (Homo sapiens, UniProt O95076 139-225, L168Q)
Sequence of ALX3 (Homo sapiens, UniProt O95076 139-225, L168Q) (O95076 139-225 L168Q): as the sequence (O95076 139-225 N203Q) above, with L30Q, Q65N counted along it

[23] = molecular target: ALX3 (Homo sapiens, UniProt O95076 139-225, L168V)
Sequence of ALX3 (Homo sapiens, UniProt O95076 139-225, L168V) (O95076 139-225 L168V): as the sequence (O95076 139-225 N203Q) above, with L30V, Q65N counted along it

[24] = molecular target: PROP1 (Homo sapiens, UniProt O75360 56-141, F88S)
Sequence of PROP1 (Homo sapiens, UniProt O75360 56-141, F88S) (O75360 56-141 F88S): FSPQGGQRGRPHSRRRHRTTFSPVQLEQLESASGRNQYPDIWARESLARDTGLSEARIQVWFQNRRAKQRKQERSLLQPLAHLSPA

[25] = molecular target: ALX3 (Homo sapiens, UniProt O95076 139-225, N203S)
Sequence of ALX3 (Homo sapiens, UniProt O95076 139-225, N203S) (O95076 139-225 N203S): as the sequence (O95076 139-225 N203Q) above, with Q65S counted along it

[26] = molecular target: T7, NKX2-6 (Homo sapiens, UniProt A6NCS4 118-204)
T7 sequence: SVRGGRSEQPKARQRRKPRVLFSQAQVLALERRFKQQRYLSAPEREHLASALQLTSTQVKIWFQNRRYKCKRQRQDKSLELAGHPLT

[27] = molecular target: T8, NKX2-6 (Homo sapiens, UniProt A6NCS4 118-204, F151L)
T8 sequence: T7 sequence with F34L

Sequence of MSX2 (Homo sapiens, UniProt P35548 130-214, R199I) (P35548 130-214 R199I): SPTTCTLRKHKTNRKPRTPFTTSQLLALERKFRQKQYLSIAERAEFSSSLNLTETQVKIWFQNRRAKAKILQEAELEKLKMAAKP
Sequence of ALX4 (Homo sapiens, UniProt Q9H161 200-286, Q225E) (Q9H161 200-286 Q225E): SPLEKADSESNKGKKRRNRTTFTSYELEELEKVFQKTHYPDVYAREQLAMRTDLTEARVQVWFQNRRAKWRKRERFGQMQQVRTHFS
Sequence of ALX4 (Homo sapiens, UniProt Q9H161 200-286) (Q9H161 200-286): as the sequence (Q9H161 200-286 Q225E) above, with E26Q counted along it
Sequence of MSX2 (Homo sapiens, UniProt P35548 130-214) (P35548 130-214): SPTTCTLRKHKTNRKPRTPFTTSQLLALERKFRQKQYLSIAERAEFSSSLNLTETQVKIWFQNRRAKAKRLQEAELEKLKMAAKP

CCTGCGAG
binding signal [1]: 7.97 upbm affinity estimate (log intensity, higher = more binding, comparable within an allelic series)
binding signal [2]: 7.97 upbm affinity estimate (log intensity, higher = more binding, comparable within an allelic series)
binding signal [3]: 9.6 upbm affinity estimate (log intensity, higher = more binding, comparable within an allelic series)
binding signal [4]: 9.6 upbm affinity estimate (log intensity, higher = more binding, comparable within an allelic series)
binding signal [5]: 9.61 upbm affinity estimate (log intensity, higher = more binding, comparable within an allelic series)

GCTGCAGC
binding signal [6]: 9.33 upbm affinity estimate (log intensity, higher = more binding, comparable within an allelic series)
binding signal [7]: 9.31 upbm affinity estimate (log intensity, higher = more binding, comparable within an allelic series)
binding signal [8]: 9.16 upbm affinity estimate (log intensity, higher = more binding, comparable within an allelic series)
binding signal [9]: 7.32 upbm affinity estimate (log intensity, higher = more binding, comparable within an allelic series)
binding signal [3]: 9.55 upbm affinity estimate (log intensity, higher = more binding, comparable within an allelic series)
binding signal [10]: 9.38 upbm affinity estimate (log intensity, higher = more binding, comparable within an allelic series)
binding signal [11]: 10.3 upbm affinity estimate (log intensity, higher = more binding, comparable within an allelic series)
binding signal [12]: 9.33 upbm affinity estimate (log intensity, higher = more binding, comparable within an allelic series)
binding signal [4]: 9.49 upbm affinity estimate (log intensity, higher = more binding, comparable within an allelic series)
binding signal [13]: 9.42 upbm affinity estimate (log intensity, higher = more binding, comparable within an allelic series)
binding signal [5]: 9.48 upbm affinity estimate (log intensity, higher = more binding, comparable within an allelic series)
binding signal [14]: 9.46 upbm affinity estimate (log intensity, higher = more binding, comparable within an allelic series)
binding signal [15]: 10.6 upbm affinity estimate (log intensity, higher = more binding, comparable within an allelic series)
binding signal [16]: 9.11 upbm affinity estimate (log intensity, higher = more binding, comparable within an allelic series)
binding signal [17]: 6.95 upbm affinity estimate (log intensity, higher = more binding, comparable within an allelic series)

CGTGGAGC
binding signal [1]: 8.15 upbm affinity estimate (log intensity, higher = more binding, comparable within an allelic series)
binding signal [2]: 8.37 upbm affinity estimate (log intensity, higher = more binding, comparable within an allelic series)
binding signal [3]: 9.58 upbm affinity estimate (log intensity, higher = more binding, comparable within an allelic series)
binding signal [4]: 9.61 upbm affinity estimate (log intensity, higher = more binding, comparable within an allelic series)
binding signal [5]: 9.61 upbm affinity estimate (log intensity, higher = more binding, comparable within an allelic series)

ACGGAGGC
binding signal [1]: 8.04 upbm affinity estimate (log intensity, higher = more binding, comparable within an allelic series)
binding signal [2]: 8.29 upbm affinity estimate (log intensity, higher = more binding, comparable within an allelic series)
binding signal [3]: 9.59 upbm affinity estimate (log intensity, higher = more binding, comparable within an allelic series)
binding signal [18]: 7.76 upbm affinity estimate (log intensity, higher = more binding, comparable within an allelic series)
binding signal [4]: 9.53 upbm affinity estimate (log intensity, higher = more binding, comparable within an allelic series)
binding signal [19]: 7.71 upbm affinity estimate (log intensity, higher = more binding, comparable within an allelic series)
binding signal [20]: 6.67 upbm affinity estimate (log intensity, higher = more binding, comparable within an allelic series)
binding signal [21]: 6.65 upbm affinity estimate (log intensity, higher = more binding, comparable within an allelic series)
binding signal [22]: 7.84 upbm affinity estimate (log intensity, higher = more binding, comparable within an allelic series)
binding signal [23]: 7.82 upbm affinity estimate (log intensity, higher = more binding, comparable within an allelic series)
binding signal [24]: 6.49 upbm affinity estimate (log intensity, higher = more binding, comparable within an allelic series)
binding signal [5]: 9.52 upbm affinity estimate (log intensity, higher = more binding, comparable within an allelic series)
binding signal [25]: 7.76 upbm affinity estimate (log intensity, higher = more binding, comparable within an allelic series)

GAGAGCGC
binding signal [1]: 7.97 upbm affinity estimate (log intensity, higher = more binding, comparable within an allelic series)
binding signal [2]: 8.13 upbm affinity estimate (log intensity, higher = more binding, comparable within an allelic series)
binding signal [18]: 7.72 upbm affinity estimate (log intensity, higher = more binding, comparable within an allelic series)
binding signal [19]: 7.6 upbm affinity estimate (log intensity, higher = more binding, comparable within an allelic series)
binding signal [22]: 7.75 upbm affinity estimate (log intensity, higher = more binding, comparable within an allelic series)
binding signal [23]: 7.76 upbm affinity estimate (log intensity, higher = more binding, comparable within an allelic series)
binding signal [25]: 7.72 upbm affinity estimate (log intensity, higher = more binding, comparable within an allelic series)

CAGCCGGC
binding signal [6]: 9.11 upbm affinity estimate (log intensity, higher = more binding, comparable within an allelic series)
binding signal [7]: 9.15 upbm affinity estimate (log intensity, higher = more binding, comparable within an allelic series)
binding signal [8]: 9.27 upbm affinity estimate (log intensity, higher = more binding, comparable within an allelic series)
binding signal [3]: 9.43 upbm affinity estimate (log intensity, higher = more binding, comparable within an allelic series)
binding signal [10]: 9.19 upbm affinity estimate (log intensity, higher = more binding, comparable within an allelic series)
binding signal [12]: 9.05 upbm affinity estimate (log intensity, higher = more binding, comparable within an allelic series)
binding signal [4]: 9.21 upbm affinity estimate (log intensity, higher = more binding, comparable within an allelic series)
binding signal [13]: 9.05 upbm affinity estimate (log intensity, higher = more binding, comparable within an allelic series)
binding signal [5]: 9.41 upbm affinity estimate (log intensity, higher = more binding, comparable within an allelic series)
binding signal [14]: 9.13 upbm affinity estimate (log intensity, higher = more binding, comparable within an allelic series)
binding signal [16]: 8.9 upbm affinity estimate (log intensity, higher = more binding, comparable within an allelic series)

CCACATGG
binding signal [1]: 8.13 upbm affinity estimate (log intensity, higher = more binding, comparable within an allelic series)
binding signal [2]: 8.32 upbm affinity estimate (log intensity, higher = more binding, comparable within an allelic series)
binding signal [26]: 9.61 upbm affinity estimate (log intensity, higher = more binding, comparable within an allelic series)
binding signal [27]: 9.23 upbm affinity estimate (log intensity, higher = more binding, comparable within an allelic series)
